Out of some 360,000 compounds screened, about 1,700 (0.47%) were called active. Entries that show only a call come without a potency. Inconclusive results (about 2%) are left out. Calls come from the whole dose curve; as a rule, active = well fitted inhibition curve with a large enough effect; inconclusive = small, poorly fitted or top-dose-only effect; inactive = no such curve, though single readings can be large or run the other way. The sample as a whole holds a higher share of actives than the screen did.

This note sets out measurements from PubChem BioAssay AID651768 (National Center for Advancing Translational Sciences (NCATS), 2012).
Potency is the fitted concentration of half-maximal effect.

Chain of Bifunctional 3'-5' exonuclease/ATP-dependent helicase WRN (Homo sapiens) (Q14191 whole entry, looked up): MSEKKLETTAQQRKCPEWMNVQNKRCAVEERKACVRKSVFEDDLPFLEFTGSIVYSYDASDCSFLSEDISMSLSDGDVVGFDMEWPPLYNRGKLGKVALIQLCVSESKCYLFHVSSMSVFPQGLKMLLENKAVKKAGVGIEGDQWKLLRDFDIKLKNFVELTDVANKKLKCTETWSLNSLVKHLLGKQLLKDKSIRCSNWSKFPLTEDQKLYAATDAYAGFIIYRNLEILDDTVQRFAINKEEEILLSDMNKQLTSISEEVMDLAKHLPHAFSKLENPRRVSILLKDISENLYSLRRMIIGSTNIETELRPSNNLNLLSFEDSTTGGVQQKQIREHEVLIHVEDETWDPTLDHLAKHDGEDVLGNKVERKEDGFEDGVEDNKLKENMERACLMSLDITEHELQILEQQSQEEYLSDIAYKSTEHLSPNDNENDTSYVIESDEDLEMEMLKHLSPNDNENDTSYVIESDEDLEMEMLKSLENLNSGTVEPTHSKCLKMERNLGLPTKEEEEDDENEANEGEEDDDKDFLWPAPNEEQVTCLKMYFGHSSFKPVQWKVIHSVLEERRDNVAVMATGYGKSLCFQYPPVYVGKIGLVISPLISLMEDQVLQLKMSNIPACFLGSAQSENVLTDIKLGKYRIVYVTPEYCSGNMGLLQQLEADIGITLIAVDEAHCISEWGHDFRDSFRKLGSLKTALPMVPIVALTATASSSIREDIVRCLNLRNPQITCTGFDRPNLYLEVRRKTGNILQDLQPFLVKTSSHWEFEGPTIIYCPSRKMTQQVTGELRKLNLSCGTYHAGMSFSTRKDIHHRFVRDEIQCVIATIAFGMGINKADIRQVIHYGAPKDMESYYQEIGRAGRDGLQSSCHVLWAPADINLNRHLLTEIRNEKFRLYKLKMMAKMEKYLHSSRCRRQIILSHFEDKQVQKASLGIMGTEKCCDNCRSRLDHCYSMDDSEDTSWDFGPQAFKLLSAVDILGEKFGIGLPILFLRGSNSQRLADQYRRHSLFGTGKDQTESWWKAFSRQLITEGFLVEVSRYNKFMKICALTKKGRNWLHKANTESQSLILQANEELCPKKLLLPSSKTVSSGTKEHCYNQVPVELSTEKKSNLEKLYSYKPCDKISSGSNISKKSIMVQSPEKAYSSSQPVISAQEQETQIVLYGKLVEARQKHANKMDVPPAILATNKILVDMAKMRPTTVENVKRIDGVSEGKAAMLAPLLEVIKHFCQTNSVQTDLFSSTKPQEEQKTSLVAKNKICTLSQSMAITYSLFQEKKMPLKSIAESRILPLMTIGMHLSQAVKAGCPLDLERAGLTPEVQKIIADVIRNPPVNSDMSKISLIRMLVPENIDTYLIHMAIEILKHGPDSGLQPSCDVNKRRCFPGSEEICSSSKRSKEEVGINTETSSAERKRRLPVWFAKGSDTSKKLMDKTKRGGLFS

The target in this experiment is Bifunctional 3'-5' exonuclease/ATP-dependent helicase WRN (Homo sapiens) (UniProt Q14191). The experiment is described as follows: qHTS for Inhibitors of WRN Helicase. Note: nearly all actives have a fitted effect of over 55% in size. The conditions noted are these: WRN helicase unwinding, fluorescent forked duplex, kinetic; series mostly up to 114 µM. The method, boiled down:
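Enzyme (20 nM final) and test compound sit together 15 min at room temperature before substrate addition. Substrate is a single-forked duplex oligonucleotide (100 nM) labelled with fluorophore and quencher, with 2 mM ATP; helicase unwinding raises red fluorescence, read kinetically.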
In general terms: Quantitative high-throughput screening tests each substance at several concentrations.
`O=C(CCN1CCc2ccccc2C(O)(c2ccccc2)C1)c1ccc2c(c1)OCCO2` (centres undefined): the Potency is 31.6 µM (active).
For `C=CCN1CCN(c2ccncc2S(=O)(=O)N2CCN(C)CC2)CC1` the value was “inactive”; for `COc1ccc([C@H]2CC(=O)C[C@@H](CCn3cc(CC4CCCC4)nn3)O2)cc1`, “inactive”; for `Cc1cc(C)c(S(=O)(=O)N2C=CC(C(F)(F)F)=NCC2)c(C)c1`, “inactive”.
In the case of `O=C(CCCN1C(=O)c2cccc3cccc(c23)C1=O)N1CCN(Cc2ccc3c(c2)OCO3)CC1`, the Potency entry was “inactive”.
The same measure for `O=C1Nc2ccccc2NC(c2ccc3c(c2)OCO3)=C1N(Cc1ccc(F)cc1)C(=O)c1ccco1`: “inactive”; for `COc1cccc(CNC(=O)[C@@H]2CCCN2C(=O)[C@@H]2CCCN2C(=O)c2ccccc2)c1`: “inactive”.
The same measure for `O=C(Nc1ccccc1)c1nnsc1S(=O)(=O)c1ccc(Cl)cc1`: 44.7 µM (active).
For `O=S(=O)(NC1CC1)c1ccc(F)c(F)c1` the value was “inactive”; for `C#CCN1C(=O)C(O)(CC(=O)c2cc(OC)ccc2OC)c2ccccc21` (centres undefined), “inactive”; for `O=C(COC(=O)CCCN1C(=O)c2cccc3cccc(c23)C1=O)NC1CCS(=O)(=O)C1` (centres undefined), “inactive”.
On to `CCN1CCC(O)(/C=C/c2ccc(C)cc2)C(C(=O)/C=C/c2ccc(C)cc2)C1` (centres undefined), for which the Potency was 14.1 µM (active).
In the case of `COc1ccc(OC)c(NC(=O)C2(C)CCN2C(=O)Cc2ccccc2)c1` (centres undefined), the Potency entry is “inactive”.
For `Cc1cc(=O)oc2cc(OC(C)C(=O)NCCc3ccc(S(N)(=O)=O)cc3)ccc12` (centres undefined) the value was “inactive”; for `Cc1ccc(CCNC(=O)CN2C(=O)CSc3ccc(S(=O)(=O)N4CCOCC4)cc32)cc1`, “inactive”; for `COc1ccc(NCc2nnc(SCc3ccccc3)n2-c2ccc(OC)cc2)cc1`, “inactive”.
For `CSc1c(SCc2ccccc2)cnn(Cc2ccccc2)c1=O` the value was “inactive”; for `O=C(CSC(=S)N1CCOCC1)c1ccccc1`, “inactive”.
The same measure for `NC(=O)c1c(NC(=O)CSc2nnc(-c3ccco3)n2N)sc2c1CCCC2`: 50.1 µM (active).
On to `O=C(c1cc(C2CCCCN2S(=O)(=O)c2ccccc2)on1)N1CCOCC1` (centres undefined), for which the Potency result was “inactive”.
For `O=C(c1cc2cc(Br)cc(Br)c2oc1=O)N1CCOCC1` the value was “inactive”; for `CCOC(=O)N1CCC(NC(=O)CN2C(=O)COc3ccc(C(C)(C)C)cc32)CC1`, “inactive”.
`CC(C)(C)c1cc[n+](-c2[nH]c(=O)sc2/C=N/N=C(\[O-])c2ccccc2)cc1`: the Potency result is “inactive”.
For the compound `C[N+](C)(CCCCCC[N+](C)(C)CCCN1C(=O)c2cccc3cccc(c23)C1=O)CCCN1C(=O)c2cccc3cccc(c23)C1=O`, the Potency is 44.7 µM (active).
For `O=C(CN1C(=O)c2cccc3cccc(c23)C1=O)N1CCCCC1` the value was “inactive”.
For `CN(C)c1ccc(CSc2ccccc2)cc1` the value was “inactive”; for `CCN1CCC2(CC1)N=C(c1ccc(F)cc1)C(=S)N2C(=O)c1ccc(C)cc1`, “inactive”.
Turning to `O=C(O)CSc1ccc(S(=O)(=O)N2CCCC2)cn1`, the Potency result was “inactive”.
For `CCCCn1c(N)c(N(CCOC)C(=O)c2sc3ccccc3c2Cl)c(=O)[nH]c1=O`, the Potency entry was “inactive”.
For `COc1ccc2c(c1)c(=Cc1ccc(N(C)C)cc1)c1cc(-c3ccccc3)[n+](C)n12` the value was 28.2 µM (active); for `S=c1[nH]nc(-c2ccco2)n1/N=C/c1ccc(Br)s1`, “inactive”; for `Cc1sc2nc(CSCC(=O)Nc3c(Cl)cccc3Cl)[nH]c(=O)c2c1C`, “inactive”.
The same measure for `CCOc1ncccc1C(=O)NNC(=O)c1cccc(S(=O)(=O)Nc2ccccc2OC)c1`: “inactive”; for `COc1cccc(NCCC(=O)c2cccc([N+](=O)[O-])c2)c1`: “inactive”.
Regarding `Cc1c(C(=O)NCCN(C)C)oc2ccc(S(=O)(=O)N3CCCC3)cc12`, the Potency entry was “inactive”.
For `COC1=CCC2([N+](=O)[O-])CN(CC(=O)O)CC1([N+](=O)[O-])C2` (centres undefined) the value was “inactive”; for `C#CCOCCOCCOCCNc1nc(N2CCN(C(=O)CCCCCCCCCCNC(=O)[C@H]([C@@H](C)CC)n3cc(CCCCN=C(N)N)nn3)CC2)nc(N2CCN(C(=O)CCCCCCCCCCNC(=O)[C@H](CO)n3cc(CCCSC)nn3)CC2)n1`, 25.1 µM (active); for `CC1CN(C(=O)c2ccccc2NS(=O)(=O)c2cccc([N+](=O)[O-])c2)CC(C)O1` (centres undefined), “inactive”.
As to `N#CCSc1ccccc1NC(=O)CN1C(=O)NC(CCc2ccccc2)C1=O` (centres undefined), the Potency entry is “inactive”.
Consider `Cc1ccc(Cc2cnc(N)s2)o1`, for which the Potency was 44.7 µM (active).
For `Nn1c(SCC(=O)Nc2nccs2)nnc1-c1ccco1` the value was “inactive”.
As for `O=C(O)CSC(NC(=O)c1cccnc1)(C(F)(F)F)C(F)(F)F`, the Potency entry was “inactive”.
The same measure for `FC(F)(F)C1CCCN(c2nsc3ccccc23)C1` (centres undefined): 22.4 µM (active).
The same measure for `CCCCOc1ccc(Cl)cc1CSc1nncn1N`: “inactive”; for `CCc1nnc(NC(=O)c2cc(S(=O)(=O)N3CCCCC3)ccc2C)s1`: “inactive”.
`Cc1ccc(/C=C(\C#N)C(=O)Nc2cccc3ncccc23)o1`: the Potency is 20 µM (active).
`Cc1ccccc1-c1nc(NC(C)C)nc2cc(-c3ccccc3)sc12`: the Potency result was “inactive”.
The same measure for `C#CCOCCOCCOCCNc1nc(N2CCN(C(=O)CCCCCCCCCCNC(=O)Cn3cc(CCCCCN)nn3)CC2)nc(N2CCN(C(=O)CCCCCCCCCCNC(=O)[C@H](CO)n3cc(CCCSC)nn3)CC2)n1`: 31.6 µM (active); for `O=C(c1ccc(Cl)c(S(=O)(=O)N2CCCCCC2)c1)N1CCN(c2ccc(O)cc2)CC1`: “inactive”.
As for `COc1cc(OC)cc(C2=Cc3ccccc3C(CC(=O)c3ccco3)N2c2ccc(-c3cnc(OC)nc3)cc2)c1` (centres undefined), the Potency entry was “inactive”.
As to `COC(=O)[C@@]1(Cc2ccc(F)cc2)[C@H]2c3cc(C(=O)N4CCCC4)n(C[C@H](O)CO)c3C[C@H]2CN1C(=O)c1ccccc1`, the Potency entry is “inactive”.
For the compound `Nc1ccc2nc3c(=O)[nH]c(=S)[nH]c3nc2c1`, the Potency was 7.08 µM (active).
With `CN(C)c1ccc(C(CNC(=O)c2ccc(F)cc2)c2c[nH]c3ccccc23)cc1` (centres undefined), the Potency entry was “inactive”.
For the compound `COc1ccc(S(=O)(=O)N2CCN(CC(=O)N3c4ccccc4CC3C)CC2)cc1OC` (centres undefined), the Potency result was “inactive”.
